The target in one assay is ZBTB9. The assay can be described thus: pooled miR-30 sensor sort-seq; sequence = guide strand. Conditions: shRNA.
Sequence TGAGCACTGATCTACTACCTGC gave a sensor-assay potency score (higher = more potent) of -0.24.

TTAATGTAGAAGATTTTGGGGG came in with a sensor-assay potency score (higher = more potent) of -0.261.

Turning to TTAAGCTGTAAATCAAATGTAT, the sensor-assay potency score (higher = more potent) was -0.457.

Take TAAATAATTGAAAATCTGGTTT: the sensor-assay potency score (higher = more potent) is -0.887.

TAATTCTCTAAGAATTTCTGAG: the sensor-assay potency score (higher = more potent) was -0.361.

For TAAAACATTTACCACTGTCTTT, the sensor-assay potency score (higher = more potent) is -1.1.

Sequence TTGAGTTTCCACATCTGCCAGG returned a sensor-assay potency score (higher = more potent) of -0.504.

In turn, TTTCTGAGCACTGATCTACTAC had a sensor-assay potency score (higher = more potent) of -0.637.

Sequence TAACACTGCTTTATGAGCCCTA had a sensor-assay potency score (higher = more potent) of -0.401.

In turn, TTTTGCTCTAACTCTTCTCTCA came in with a sensor-assay potency score (higher = more potent) of -0.273.

Take TTTAAGTAACTGCAAGTCCCAC: the sensor-assay potency score (higher = more potent) is -0.539.

Turning to TCGGCTTCAATGACACTCGGTA, the sensor-assay potency score (higher = more potent) is -0.397.

Another assay deals with ZC3H13. Described as above. Conditions: shRNA.
For TTTCAGGATAGCTACTTCGAGT, the sensor-assay potency score (higher = more potent) is -1.23.

Turning to TTCATTTCTATAGCGCTTCTTT, the sensor-assay potency score (higher = more potent) is -0.352.

In turn, TTGAGGTCGTACAACTTGGCTC displayed a sensor-assay potency score (higher = more potent) of -0.282.

Consider TTGATCTAACCACTTCTGGTGA, for which the sensor-assay potency score (higher = more potent) was -0.291.

With TTGTTCTTCATTCTTTCTCTAA, the sensor-assay potency score (higher = more potent) is -0.618.

Regarding TATTCCAACATCATCCTCTTTC, the sensor-assay potency score (higher = more potent) was 0.216.

As to TATAATTGCTGCTATAACCTTT, the sensor-assay potency score (higher = more potent) is -0.316.

TAGACTTTCTTAGAGAAGGTGA yielded a sensor-assay potency score (higher = more potent) of 0.611.

Take TTTTGATCTAACCACTTCTGGT: the sensor-assay potency score (higher = more potent) was -0.785.

TTCTCGGATCTCTTCTCGCTTT: the sensor-assay potency score (higher = more potent) is -0.478.

TTGAACTCTCTTTCCTTTCTGG yielded a sensor-assay potency score (higher = more potent) of 0.745.

On to TTGGATTCCTATCTTCTCGGAT, for which the sensor-assay potency score (higher = more potent) was found to be 0.12.

In a further assay the target is ZDHHC14. The assay is described as above. To be noted: shRNA.
On to TAGTAGCATAACACATAAGTGC, for which the sensor-assay potency score (higher = more potent) was -0.719.

TTGATGATGACTTCTTTGGTTC came in with a sensor-assay potency score (higher = more potent) of -0.541.

Sequence TTTGTTGTCTGGTTGGAGCTGA displayed a sensor-assay potency score (higher = more potent) of 0.539.

With TTACAGAAGAACTTGTTTCTTC, the sensor-assay potency score (higher = more potent) is 0.472.

As to TTACCTCTTTTATTTGACCAGG, the sensor-assay potency score (higher = more potent) is -0.803.

On to TTAGGAATCCTGTTTGCTGTGA, for which the sensor-assay potency score (higher = more potent) was determined as 0.039.

Turning to TTGCAGTCTGGCCACAAGCGTC, the sensor-assay potency score (higher = more potent) is -1.44.

TTGGTCGCACATGTCACTCTGT: the sensor-assay potency score (higher = more potent) was 0.506.

As to TTGGAGCTGATCAAGTAGGTGT, the sensor-assay potency score (higher = more potent) worked out at 0.206.

In turn, TTTGCGATATCTATTTGCCTTT yielded a sensor-assay potency score (higher = more potent) of -0.604.

A further assay addresses ZDHHC20. Described as above. Conditions: shRNA.
On to TTCAGCTCCATTCTCCAGCCAC, for which the sensor-assay potency score (higher = more potent) was -0.374.

In turn, TTGGACAAGTAGAACTCTTTGG showed a sensor-assay potency score (higher = more potent) of -0.323.

Regarding TTATAAAGTACTCTAAAACTGT, the sensor-assay potency score (higher = more potent) was -0.589.

On to TTGTTGTTCTATTTTTTCCAAC, for which the sensor-assay potency score (higher = more potent) is -1.28.

On to TTGTAACAGAAGCTTGTTCTGG, for which the sensor-assay potency score (higher = more potent) was -0.283.

These data come from the OligoGym collection.
Further: reference of the scale not given here.
